Only some compounds are listed: those with a hit (about 12% of all), similar ones and a draw of the others.
BAZ2B block: qHTS Assay for Inhibitors of BAZ2B. AID 504333, 2011. Bromodomain adjacent to zinc finger domain protein 2B (Homo sapiens), Q9UIF8. 360,000 tested, 4.4% active. Potency, µM (series often up to 114 µM), for the others: at the highest dose activity change, negative = inhibition, hits mostly inhibitors. AlphaScreen BAZ2B-H3K14Ac peptide displacement; further: on the % scale 0 is the no-effect control and ±100 the full control effect; nearly all actives have a fitted effect of over 60% in size
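In this displacement format the biotinylated H3(5-23) peptide acetylated at Lys14 serves as ligand at 50 nM, with BAZ2B at 50 nM in PBS pH 7.4 containing 0.01% Tween-20. Donor and acceptor beads are 10 ug/mL final.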
JMJD2A Tudor: qHTS Assay for Inhibitors of JMJD2A-Tudor Domain | Potency, µM (highest dose often 114 µM), for the others: at the highest dose activity change, negative = inhibition, usual class: inhibitors | 390,000 tested, 4.4% active | AlphaScreen JMJD2A-Tudor / H3K4me3 peptide binding | AID 504339, 2011; further: on the % scale 0 is the no-effect control and ±100 the full control effect; nearly all actives have a fitted effect of over 50% in size
Target sequence (O75164 whole entry, looked up, the tested form may be a part): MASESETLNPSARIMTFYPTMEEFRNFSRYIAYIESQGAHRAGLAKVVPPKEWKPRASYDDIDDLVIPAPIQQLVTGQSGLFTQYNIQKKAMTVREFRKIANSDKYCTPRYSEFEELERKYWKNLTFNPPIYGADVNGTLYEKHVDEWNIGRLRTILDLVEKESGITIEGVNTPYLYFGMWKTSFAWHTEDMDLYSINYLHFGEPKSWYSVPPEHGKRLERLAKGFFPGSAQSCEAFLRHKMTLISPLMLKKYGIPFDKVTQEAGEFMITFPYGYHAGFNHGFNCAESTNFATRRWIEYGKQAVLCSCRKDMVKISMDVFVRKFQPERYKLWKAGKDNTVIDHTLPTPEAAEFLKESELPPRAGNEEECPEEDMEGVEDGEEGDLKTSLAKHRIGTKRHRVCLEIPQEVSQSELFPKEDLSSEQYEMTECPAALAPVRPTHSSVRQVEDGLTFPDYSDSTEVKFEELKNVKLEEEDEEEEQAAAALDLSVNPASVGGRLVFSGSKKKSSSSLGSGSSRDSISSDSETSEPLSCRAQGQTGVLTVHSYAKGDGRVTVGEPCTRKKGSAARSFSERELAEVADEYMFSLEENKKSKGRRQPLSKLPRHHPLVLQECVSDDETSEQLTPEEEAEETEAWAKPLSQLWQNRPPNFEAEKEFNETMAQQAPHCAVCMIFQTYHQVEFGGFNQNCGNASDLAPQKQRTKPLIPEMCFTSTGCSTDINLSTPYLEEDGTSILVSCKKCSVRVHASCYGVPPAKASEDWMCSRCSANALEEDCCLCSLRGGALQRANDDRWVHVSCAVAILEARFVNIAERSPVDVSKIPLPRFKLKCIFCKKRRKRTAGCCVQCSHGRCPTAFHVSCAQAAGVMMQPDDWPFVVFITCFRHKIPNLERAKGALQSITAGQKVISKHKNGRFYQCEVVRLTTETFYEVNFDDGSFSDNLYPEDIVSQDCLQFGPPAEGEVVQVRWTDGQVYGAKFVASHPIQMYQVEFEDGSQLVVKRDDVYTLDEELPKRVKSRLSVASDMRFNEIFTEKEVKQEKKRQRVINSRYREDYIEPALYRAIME
L3MBTL1 block: qHTS Assay for the Inhibitors of L3MBTL1; Potency, µM (doses to about 57.1 µM), without a hit: at the top dose activity, negative = inhibition, hits mostly inhibitors; Lethal(3)malignant brain tumor-like protein 1 (Homo sapiens), Q9Y468; 230,000 tested, 0.66% active; AlphaScreen L3MBTL1–H3K9me1 peptide binding; AID 485360, 2010; further: on the % scale 0 is the no-effect control and ±100 the full control effect; nearly all actives have a fitted effect of over 60% in size
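Read-out is AlphaScreen signal from streptavidin donor and nickel chelate acceptor beads (10 ug/mL final each) bridging L3MBTL1 (50 nM) and biotinylated K9-monomethylated H3(1-15) peptide (75 nM), after 30 min compound exposure at room temperature.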
Sfp PPTase inh: qHTS Assay for Inhibitors of Bacillus subtilis Sfp phosphopantetheinyl transferase (PPTase). Biochemical Sfp PPTase activity, qHTS. 310,000 tested, 3.5% active. 4'-phosphopantetheinyl transferase ffp (Bacillus subtilis), Q9F4F7. Potency, µM, for the others: largest response in the series, negative = inhibition, most hits filed as inhibitors;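 further: the enzyme is Sfp with the accession as filed and its product quenches rhodamine fluorescence; 0% = enzyme reaction without inhibitor and -100% = no enzyme wells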
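With Hepes-Na pH 7.6 buffer containing 10 mM MgCl2, Sfp (15 nM) modified BHQ-2-YbbR (12.5 uM) using rhodamine-CoA (5 uM). Two reads 30 minutes apart at 525/598 nm yielded each well's rate.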
HP1b chromo inh: HTS for Inhibitors of HP1-beta Chromodomain Interactions with Methylated Histone Tails | Chromobox protein homolog 1 (Homo sapiens), P83916 | AlphaScreen HP1-beta / biotin-H3K9me3 peptide binding | Potency, µM (highest dose often 114 µM), inactives show at the highest dose activity change, negative = inhibition, actives largely listed as inhibitors | 390,000 tested, 0.56% active | AID 540317, 2011; further: nearly all actives have a fitted effect of over 70% in size
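Compound inhibition of the preformed complex between 50 nM HP1-beta and 50 nM biotinylated H3K9me3 peptide was read by AlphaScreen. Buffer was PBS pH 7.4 with 0.01% Tween-20. Incubations ran 30 min at room temperature, with 10 ug/mL donor/acceptor beads.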
G9a inh: qHTS Assay for Inhibitors of Histone Lysine Methyltransferase G9a; Histone-lysine N-methyltransferase EHMT2 (Homo sapiens), Q96KQ7; G9a H3K9 monomethylation, AlphaScreen, 2 h; Potency, µM (doses to about 102 µM), for inactives: top-dose activity, negative = inhibition, most hits filed as inhibitors; 350,000 tested, 8.8% active; AID 504332, 2011; further: on the % scale 0 is the no-effect control and ±100 the full control effect; nearly all actives have a fitted effect of over 75% in size
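Methyltransferase reactions run at room temperature for 2 h (20 nM enzyme, 500 nM biotin-H3K9 peptide, 20 uM SAM) after a 15 min compound preincubation; product detected by AlphaScreen beads and anti-H3K9me1 antibody.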
Active calls of the source: *; ? = inconclusive; nt = no result given; ! = a repeat was not active; [ ] = remark or other dose. The call rests on the fitted dose curve; in most records, active means well fitted curve in the direction sought with a large enough effect; inconclusive means small, poorly fitted or top-dose-only effect, or another doubt; inactive means no such curve, though single readings can be large; an effect the other way counts as inactive or inconclusive. Potency means the concentration at half of the fitted maximal effect.

SMILES	BAZ2B block	JMJD2A Tudor	L3MBTL1 block	Sfp PPTase inh	HP1b chromo inh	G9a inh
CC(=O)N(c1ccc2oc(=O)sc2c1)S(=O)(=O)c1ccc(C(=O)O)cc1	-14.5%	-24.5%	nt	56.2µM*	10.7%	17.8µM*
Cc1ccc(Sc2ccc(CN3CCCC3)cc2[N+](=O)[O-])cc1	?	44.7µM*	?	-4.2%	?	?
Cc1c2cnn(CC(=O)Nc3c(F)c(F)cc(F)c3F)c(=O)c2c(C)n1Cc1ccccc1F	56.2µM*	?	nt	-9.6%	-15.9%	?
COc1ccc(C2=C(C(C)=O)Sc3nnc(-c4ccc(Cl)cc4)n3N2C(C)=O)cc1OC	-17.5%	-17.2%	nt	nt	25.7%	3.1%[59 µM]
COc1ccc(-c2cccc(NS(=O)(=O)c3cccs3)c2)nn1	0.0%	-6.1%	nt	nt	9.6%[57 µM]	17.1%[59 µM]
CCCCNC(=O)c1cnc2sc(N3CCCCCC3)nn2c1=O	-1.5%	-15.0%	nt	nt	52.1%	6.4%[59 µM]
CCOC(=O)CN1C(=O)S/C(=C/c2ccc(N3CCCCC3)o2)C1=O	-7.4%	50.1µM*	3.6%	14.1µM*	17.5%	3.16µM*
Cc1cc(C)cc(NC(=O)c2cn3c4c(ccc(Cl)c4c2=O)OC(C)C3)c1 (centres undefined)	-3.2%	-9.6%	nt	nt	30.2%	?
COc1ccc2[nH]c(-c3ccccc3)cc(=O)c2c1	nt	nt	nt	3.5%	nt	0.8%
CC(C(=O)O)c1ccc2c(c1)Cc1cccnc1O2 (centres undefined)	nt	nt	nt	8.8%	nt	?
COc1ccc(-c2ncccc2OC(=O)C23CC4CC(CC(C4)C2)C3)cc1	?	2.1%	11.6%	-6.9%	65.4%	25.1µM*
CSCCC(NS(=O)(=O)c1ccccc1)C(=O)Nc1nccs1 (centres undefined)	4.1%	-21.1%	-4.7%	nt	17.9%	8.91µM*
O=C(NC(=S)NCc1cccnc1)c1ccccc1F	-12.9%	-3.6%	nt	4.4%	49.9%	?
O=C(NCc1ccco1)c1ccccc1Br	12.5%	50.1µM*	nt	17.1%	-22.9%	9.4%[12.7 µM]
CCOC(=O)c1c(NC(=O)c2cc(=O)c3ccc(C)cc3o2)sc(C)c1C	0.9%	-15.3%	nt	nt	27.2%	-3.3%[59 µM]
COc1ccc(CN2CCc3cc(OC)c(OC)cc3C2)cc1O	?	44.7µM*	8.1%	-14.9%	?	-138.2%[59 µM]
Cc1nc(SCC(=O)NC(=O)NCc2ccco2)nc(C)c1C	?	-27.8%	-17.2%	?	12.4%	50.1µM*
Cc1ccc(C(c2sc3nc(C)nn3c2O)N2CCN(C(=O)c3ccco3)CC2)cc1 (centres undefined)	-4.8%	-13.1%	-0.1%	5.4%	19.1%	5.1%[59 µM]
Cc1ccccc1/C=N/n1c(COc2ccccc2)n[nH]c1=S	-1.3%	-7.0%	nt	-10.9%	-2.2%	2µM*
CCn1c(SCC(=O)N/N=C\c2ccccc2OCC(=O)O)nnc1-c1ccc(Cl)cc1	-8.8%	1.0%	1.5%	1.3%	33.2%	?
O=C(c1ccco1)N1CCN(C(=O)c2cc(-c3ccccc3)nc3ccccc23)CC1	-3.5%[57.1 µM]	?	0.0%	0.0%	-2.0%	-15.1%[59 µM]
COCCNC(=O)NC(=O)CSc1nc(C)c(C)c(C)n1	-1.4%	9.3%	3.1%	-10.7%	44.9%	44.7µM*
C/C(=N\NC(=S)Nc1ccc(F)cc1)C1CC1	-34.7%	28.2µM*	-8.1%	44.7µM*	15.1%	?
CCOc1ccc2c(c1)/C(=N/N1C(=O)c3ccccc3C1=O)C(=O)N2	-5.6%	-11.4%	nt	17.7%	4.4%	-5.3%[59 µM]
CCc1ccc(NC(=O)C2CCCN(S(=O)(=O)c3c(C)noc3/C=C/N(C)C)C2)cc1 (centres undefined)	-27.4%	-28.5%	nt	nt	40.7%	-8.0%[59 µM]
SMILES	BAZ2B block	JMJD2A Tudor	L3MBTL1 block	Sfp PPTase inh	HP1b chromo inh	G9a inh
CCn1c(=O)c2sccc2n2c(CCC(=O)Nc3ccc(C(C)C)cc3)nnc12	2.7%	-20.8%	nt	nt	15.7%	-5.2%[59 µM]
CCOc1ccc(NCc2cccn2-c2nnc(N3CCC(C(=O)NCCCN4CC(C)CC(C)C4)CC3)s2)cc1 (centres undefined)	?	39.8µM*	nt	10.3%	?	44.7µM*
COC(=O)[C@H]1C[C@@H]1[C@H](NS(=O)(=O)c1ccccc1)c1ccccc1	2.9%	2.1%	2.4%	70.8µM*!	50.1%	?
OC(COc1ccccc1)CN1CCCC1 (centres undefined)	79.4µM*	56.2µM*	-0.8%	-9.1%	0.5%	-28.7%
COc1ccc(CNC(=O)CNC(C)c2ccc(F)cc2)cc1 (centres undefined)	56.2µM*	20µM*	nt	-16.8%	44.7µM*	13.5%
Cc1cc2c(cc(C(=O)OCC(=O)NC3CCCCC3)n2C)o1	nt	22.4µM*	nt	nt	-28.9%[57 µM]	nt
CCOC(=O)C1=CN2CCC[C@H]2CC1=O	nt	-9.7%	-7.1%	nt	20.2%	nt
CC(C)(C)OC(=O)NC(Cc1ccccc1)C(=O)NC1COC2CC(n3cc(F)c(=O)[nH]c3=O)OC12 (centres undefined)	nt	-6.2%	nt	3.5%	44.2%	nt
CCCCCC(=O)Cc1cc(O)cc2c1C(=O)Oc1cc(O)c(C(=O)O)c(CCCCC)c1O2	?	79.4µM*	nt	8.7%	-9.5%	-22.5%[59 µM]
Cn1c(=O)n(CCCc2ccccc2)c(=O)c2c1nc1n2CCN1c1ccc(F)cc1	-19.0%	-33.9%	nt	nt	1.7%	?
CCN(CC)S(=O)(=O)c1ccc(Cl)nc1	nt	12.0%	nt	4.1%	29.2%	-31.5%
Cc1cc(C(=O)Nc2sc(C)c(-c3ccc(F)cc3)c2C(N)=O)no1	17.3%	-14.7%	42.6%	-1.2%	-5.2%	-46.8%[59 µM]
CN(C(=O)Cn1c(Cl)nc2c1c(=O)n(C)c(=O)n2C)C1CCS(=O)(=O)C1 (centres undefined)	-4.9%	-20.0%	6.7%	nt	0.2%	56.2µM*
COc1ccc2c(c1)CC/C(=C\c1ccc(OC)c(Cn3nc(C)cc3C)c1)C2=O	?	89.1µM*	nt	35.5µM*	1.1%	?

Compound activity: PubChem BioAssay, National Center for Advancing Translational Sciences (NCATS)
